# Hits are enriched below; roughly 12% of the tested compounds scored in any of these assays.
# BAZ2B block – blocks human BAZ2B. Q9UIF8. AlphaScreen BAZ2B-H3K14Ac peptide displacement. Potency, µM (doses to about 114 µM), for inactives: top-dose activity change, negative = inhibition, actives largely listed as inhibitors. 360,000 tested, 4.4% active. AID 504333; note: % is set by controls: 0 for no effect and ±100 for the full control effect; nearly all actives have a fitted effect of over 60% in size
#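 Multi-concentration screen (max 110 uM) measuring displacement of acetylated histone H3 peptide from BAZ2B by AlphaScreen, using 50 nM protein, 50 nM peptide and 10 ug/mL streptavidin donor plus Ni-chelate acceptor beads.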
# G9a inh – inhibitors of human histone lysine methyltransferase G9a | Q96KQ7 | G9a H3K9 monomethylation, AlphaScreen, 2 h | Potency, µM (series often up to 102 µM), inactives show top-dose activity, negative = inhibition, actives largely listed as inhibitors | 350,000 tested, 8.8% active | AID 504332; note: % is set by controls: 0 for no effect and ±100 for the full control effect; nearly all actives have a fitted effect of over 75% in size
# Target sequence (Q96KQ7 913-1193 limits assumed): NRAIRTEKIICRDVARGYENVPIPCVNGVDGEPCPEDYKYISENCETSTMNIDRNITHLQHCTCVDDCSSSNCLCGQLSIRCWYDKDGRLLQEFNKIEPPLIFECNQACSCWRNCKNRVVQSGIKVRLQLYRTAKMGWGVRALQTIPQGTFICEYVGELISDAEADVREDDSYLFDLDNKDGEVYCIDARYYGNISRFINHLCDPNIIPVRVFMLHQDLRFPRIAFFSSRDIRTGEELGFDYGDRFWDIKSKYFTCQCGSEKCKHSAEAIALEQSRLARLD
#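 Compounds were preincubated with 20 nM G9a for 15 min, after which biotinylated H3K9 peptide (500 nM) and SAM (20 uM) started a 2 h room-temperature reaction. Monomethylated product was quantified by antibody-based AlphaScreen chemiluminescence.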
# HP1b chromo inh – inhibitors of HP1-beta chromodomain binding to methylated histone tails. P83916. AlphaScreen HP1-beta / biotin-H3K9me3 peptide binding. Potency, µM (highest dose often 114 µM), inactives show at the highest dose activity change, negative = inhibition, hits mostly inhibitors. 390,000 tested, 0.56% active; note: nearly all actives have a fitted effect of over 70% in size
# Target sequence (P83916 whole entry, looked up): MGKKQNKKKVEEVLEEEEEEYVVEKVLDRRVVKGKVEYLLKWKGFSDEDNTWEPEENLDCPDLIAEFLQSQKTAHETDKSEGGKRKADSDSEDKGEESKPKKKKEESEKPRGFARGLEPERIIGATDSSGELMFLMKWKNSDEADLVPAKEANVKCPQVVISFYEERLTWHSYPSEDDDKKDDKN
#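 AlphaScreen: HP1-beta (50 nM) preformed 30 min with biotin-H3(1-18)K9me3 peptide (50 nM) in PBS pH 7.4, 0.01% Tween-20. Compound added for 30 min at RT, then streptavidin donor/nickel chelate acceptor beads (10 ug/mL) for 30 min.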
# Sfp inh – inhibitors of Bacillus subtilis Sfp phosphopantetheinyl transferase | Q9F4F7 | Biochemical Sfp PPTase activity, qHTS | Potency, µM, inactives show largest response in the series, negative = inhibition, usual class: inhibitors | 310,000 tested, 3.5% active | AID 1490;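 note: the enzyme is Sfp with the accession as filed and its product quenches rhodamine fluorescence; 0% = enzyme reaction without inhibitor and -100% = no enzyme wells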
#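 Fluorescence-quenching assay with 15 nM Sfp, 5 uM rhodamine-CoA and 12.5 uM BHQ-2-labelled ybbR peptide in pH 7.6 Hepes/MgCl2 buffer. Enzyme was pre-incubated with compound for 15 min at room temperature. Rate was taken from the 30-min fluorescence change (525/598 nm).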
# JMJD2A Tudor – inhibitors of human JMJD2A Tudor domain; 390,000 tested, 4.4% active; AlphaScreen JMJD2A-Tudor / H3K4me3 peptide binding; Potency, µM (series often up to 114 µM), inactives show at the top dose activity change, negative = inhibition, actives largely listed as inhibitors; note: % is set by controls: 0 for no effect and ±100 for the full control effect; nearly all actives have a fitted effect of over 50% in size
# Active calls of the source: *; ? = inconclusive; · = no result given; [ ] = another dose, or the depositor's remark. Calls come from the whole dose curve; as a rule, active = well fitted curve in the direction sought with a large enough effect; inconclusive = small, poorly fitted or top-dose-only effect, or another doubt; inactive = no such curve, though single readings can be large; an effect the other way counts as inactive or inconclusive. Potency is the fitted concentration of half-maximal effect.
SMILES,BAZ2B block,G9a inh,HP1b chromo inh,Sfp inh,JMJD2A Tudor
COc1ccc(-c2sc(Nc3cccc4ccccc34)n[n+]2C)c(C)c1C,·,·,109%,·,41%
O=C(Nc1ccc2c(c1)OCO2)C1CC(c2cccc(Br)c2)=NO1 (stereo not drawn),-29%,-2%[59 µM],34%,-32%,-4%
CNC(=O)[C@@]1(C)C=C[C@@H](Cc2ccccc2)N1C(C)=O,·,·,·,15%,·
FC(F)(F)c1cc(NC(=S)NC23CC4CC(CC(C4)C2)C3)cc(C(F)(F)F)c1,·,·,·,9%,·
Cc1ccc(NC(=S)N(CCN2CCOCC2)Cc2ccccc2F)cc1,-16%,22%[12.7 µM],33%,10%,3%
CCCSC1=N/C(=C\c2ccsc2)C(=O)S1,20%,51%[12.7 µM],87%,6%,75%
CN1CCCN(Cc2ccccc2C(F)(F)F)CC1,50µM*,?,?,-28%,0.71µM*
COc1ccc(CCNC(=O)c2cc(=O)n(C)c(=O)n2C)cc1OC,-14%,5%[59 µM],12%,0%,-7%
CCOC(=O)C(C(=O)OCC)C(C)(C)/C(C)=N\Nc1ccc([N+](=O)[O-])cc1[N+](=O)[O-],10µM*,?,35µM*,-16%,32µM*
CC(C(=O)NCc1cccs1)n1cccc1 (stereo not drawn),-29%,-32%,19%,19%,-1%
Cc1ccc(S(=O)(=O)Nc2c(C)nc3nc(C)[nH]n3c2=O)cc1,10%,79µM*,-6%,18%,?
O=C(NCCOc1ccccc1)C1Nc2ccc(OC(F)(F)F)cc2C2C=CCC12 (stereo not drawn),·,·,23%,·,-18%
CO[C@H]1COC(=O)C/C=C\[C@@H](C)COC(=O)[C@H]2CCCN2C(=O)C/C=C\[C@H]1C,·,·,·,11%,·
CC(=O)c1c(C)nc(-c2ccc(OCC(=O)Nc3ccc(F)cc3)cc2)n1O,-26%,18µM*,23%,13%,-13%
CC1=[N+]([O-])C(C)(C)N(O)C1(C)C,-3%,1%,14%,24%,13%
O=[N+]([O-])c1cc([N+](=O)[O-])c(Oc2c(F)cc(F)cc2F)cc1NN1CCCCC1,?,50µM*,?,-25%,?
NC(=S)N/N=C/c1ccc(-c2ccccc2)o1,?,6.3µM*,14%,4%,-35%
Cc1ccc(NC(=O)c2nc(-c3ccncc3)no2)c(Cl)c1,-21%,10%[59 µM],51%,·,1%
COc1ccc(Cc2nnc(Nc3ccccc3)s2)cc1Br,-3%,12%,34%,2%,-20%
CC(C)CCn1c(O)c(N=NC(=O)Cn2ccc(C(F)(F)F)n2)c2ccccc21,3%,-9%[59 µM],4%,20%,50µM*
COC(=O)c1cc(C(=O)OCC(=O)c2ccc3c(c2)NC(=O)CO3)cc([N+](=O)[O-])c1,-6%,50µM*,17%,·,-17%
S=c1[nH]nc(-c2cc(-c3ccsc3)n[nH]2)n1-c1cccc2ccccc12,?,8.9µM*,1%,-15%,?
COCCN(CC(=O)Nc1cccc(C)c1C)C(=O)c1ccc(S(=O)(=O)N2CCOCC2)cc1,10%,-30%,1%,·,-21%
CCCc1[nH]nc2c1C(c1ccc(O)cc1OCC)C(C#N)=C(N)O2 (stereo not drawn),79µM*,?,5%,8%,-18%
CCn1c2ccc(C)cc2c2n[nH]c(=S)nc21,-36%,7.1µM*,28%,-9%,-30%
O=[N+]([O-])c1ccc(S(=O)(=O)N2CCN(Cc3ccco3)CC2)cc1,20µM*,?,22µM*,56µM*,8.9µM*
O=C(CSc1nc(-c2ccccc2)ns1)NCC1CCCO1 (stereo not drawn),-16%,22µM*,-6%,35µM*,-4%
COC1=C(N)C(=O)c2nc(-c3nc(C(=O)O)c(C)c(-c4ccc(OC)c(OC)c4O)c3N)ccc2C1=O,2%,?,-23%,3.5µM*,89µM*
C#CCCCO/N=C1/[C@H]2O[C@@H]2[C@@H](O)[C@H]2[C@H]1CCn1c(=O)n(Cc3cc4c(cc3Cl)OCO4)c(=O)n12,·,·,·,14%,·

# Screens: PubChem BioAssay, National Center for Advancing Translational Sciences (NCATS)
